Experimental data: the supplement of paper PMC6555819

Columns and labels:
Test in all cases: PBM binding z-score (relative to random genomic background probes); higher = stronger binding; sequences stand for … in GC…GCGATTGACAGCGTAGAATGAAGG
[1] = system: FXR:RXRa (NR concentration 270 nM, RXRa partner concentration 90 nM)
How it was run: (§1)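 Ligand-free nuclear receptor dimers were bound for 1 h to custom Agilent 4×180K protein-binding microarrays. Detection used antibodies against each partner (one per run). Binding z-scores rest on regression-normalized fluorescence, with random background probes as the reference.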

[2] = system: LXRa:RXRa (NR concentration 270 nM, RXRa partner concentration 90 nM)
How it was run: as §1

[3] = system: LXRa homodimer (NR concentration 270 nM)
How it was run: as §1

[4] = system: LXRb:RXRa (NR concentration 270 nM, RXRa partner concentration 90 nM)
How it was run: as §1

[5] = system: LXRb homodimer (NR concentration 270 nM)
How it was run: as §1

[6] = system: PPARa:RXRa (NR concentration 270 nM, RXRa partner concentration 90 nM)
How it was run: as §1

[7] = system: PPARg:RXRa (NR concentration 180 nM, RXRa partner concentration 90 nM)
How it was run: as §1

[8] = system: PPARg:RXRa 270nM:90nM, anti-RXR (NR concentration 270 nM, RXRa partner concentration 90 nM)
How it was run: as §1

[9] = system: PPARg:RXRa 30nM:10nM, anti-RXR (NR concentration 30 nM, RXRa partner concentration 10 nM)
How it was run: as §1

[10] = system: PPARg:RXRa 90nM:30nM, anti-RXR (NR concentration 90 nM, RXRa partner concentration 30 nM)
How it was run: as §1

Row | Sequence | PBM binding z-score [1] | PBM binding z-score [2] | PBM binding z-score [3] | PBM binding z-score [4] | PBM binding z-score [5] | PBM binding z-score [6] | PBM binding z-score [7] | PBM binding z-score [8] | PBM binding z-score [9] | PBM binding z-score [10]
1 | CCTGCTTGGTCATGGTCAGCTAATCTACAGTATG | -0.315 | -0.299 | -0.539 | -0.459 | -0.639 | -0.334 | -0.171 | -0.154 | -0.537 | -0.192
2 | CGAACTAGGTCATTGACAGGACAGTGAGTAGTAA | 4.28 | 3.06 | 0.194 | 1.92 | -0.291 | 4.8 | 7.21 | 6.03 | 3.7 | 5.57
3 | TCTAGCTGGCCAGAGGGTCACTCAAGAGGTACGG | 1.2 | 0.792 | -0.669 | 1.05 | -0.983 | 1.89 | 0.596 | 1.85 | 1.77 | 1.44
4 | TCGAGTAGGTTACCAATGGGGCATTAAGCTTTCT | -0.382 | 1.24 | -0.459 | 0.663 | -1.11 | 0.96 | 0.247 | 1.17 | 1.39 | 1.18
5 | TGAATGAGGTTAAAGATCAGGGAGCGTGGCGTCG | 2.85 | 2.34 | -0.379 | 1.14 | 0.0684 | 4.39 | 5.63 | 5.88 | 5.47 | 6.49
6 | CGTCAAAGTTCAACTAAGGTAACGTCAAGCACGC | 7.22 | 6.46 | 4.23 | 4.17 | 2.06 | 5.14 | 5.08 | 5.67 | 2.61 | 4.36
7 | TAACCAAGGTGAAGGTCGTTGATCCCTCTGTAGA | 2.07 | 2.07 | 0.0328 | 1.66 | -0.394 | 2.58 | 3.03 | 3.53 | 2.15 | 4.01
8 | TATACAGGTTCAAAGGCCAGAGTACGAATGTCGA | 3.17 | 4.13 | 2.06 | 2.27 | 1.19 | 3.41 | 2.89 | 3.54 | 1.9 | 2.88
9 | GTACCAAGGTGAAAAGGTCGTTGATGAGTAGGCG | 2.32 | 1.94 | 0.42 | 1.99 | -0.22 | 3.63 | 2.62 | 3.36 | 1.38 | 2.94
10 | CCGACTGGGGCAAGGTTACCATGACGCACAGCCA | -0.0845 | 0.558 | 0.0292 | 0.445 | -1.06 | 1.87 | 2.78 | 3.14 | 1.24 | 2.47
11 | ATATCTAGGTTAAGGGTCATTCAGGTTGGTTCGC | 5.3 | 5.06 | 3.85 | 4.75 | 2.55 | 6.83 | 11.7 | 10.3 | 10.8 | 12.4
12 | CAAACTACGTCACGAAAGGTCAAAGTCGAATGAC | 5.17 | 6.32 | 6.22 | 5.7 | 2.44 | 5.11 | 3.01 | 4.1 | 1.58 | 3
13 | CGTCCAATGTCAGCAGGTCAGTGAAAGCGACGTG | 0.418 | 0.255 | -0.0257 | 0.392 | -0.161 | 1.22 | 0.115 | 0.0995 | -0.882 | -0.158
14 | ATCTCTAGGTAAGACTCAGTTCACTGAAGAACGC | 0.642 | 0.841 | 0.58 | 0.734 | 0.669 | 0.739 | 0.313 | 0.623 | 0.222 | 0.475
15 | TGAATGAGGTTATAAGATCAAGGAACGTTGCAAA | 1.48 | 1.44 | -0.207 | 0.961 | 0.00759 | 3.01 | 1.79 | 2.39 | 1.08 | 1.89
16 | TCTAGTTGGTCCCGGAGGTCACACACGACGGGTA | 2.88 | 2.9 | 2.37 | 3.18 | 0.951 | 3.55 | 1.68 | 2.9 | 3.06 | 3.11
17 | GGAATGAGGGCAAGTTGATAGCAGAGTTTGATGG | 1.28 | 0.752 | -0.149 | 0.54 | 0.0849 | 2.08 | 1.6 | 1.56 | 0.431 | 0.993
18 | TCTCGGAGGACACGAAAGGACAGAGCTCGACATC | 0.793 | 0.0695 | -0.281 | -0.358 | -0.815 | -0.148 | 0.542 | 0.751 | 1.85 | 1.34
19 | CCTCGGCGGACAACAGGAGGTCAGAGCTGCCAGA | 0.527 | 1.43 | 1.67 | 1.06 | -1.27 | 1.68 | -0.102 | 0.0174 | -0.988 | -0.415
20 | TGTCACAGTTCAAAGGTAACGTAAGTATCCACAC | 4.13 | 3.82 | 0.785 | 2.87 | 0.361 | 4.26 | 4.43 | 4.67 | 1.68 | 3.69
21 | AGAACGAGGGCACGCTGAGTTGATAGGAGAGTAG | 0.875 | 0.502 | -0.34 | 0.213 | -0.689 | 2.07 | 2.14 | 1.82 | 0.367 | 1.14
22 | CCTACTGGGCCATTCAGCGGTCATTGATCATATG | -0.0404 | 0.756 | 3.78 | 0.208 | -0.516 | 0.727 | 0.533 | 0.538 | -0.375 | 0.242
23 | TCGAGTAGGTTAGTCGGGGCATTTAGCCAACATA | 0.338 | 0.346 | -0.167 | 0.722 | -0.677 | 0.819 | -0.0847 | 0.976 | 1.17 | 1.04
